Assay results as given in PubChem BioAssay (EPA / NIEHS).
The source made the active and inactive calls. Rule for the calls: active = hit-call score of the fitted dose curve at least 0.9, where 1 is the maximum; inactive = score below 0.9.

How the values were obtained:
[1] = ATG_E_Box_CIS: Attagene CIS-FACTORIAL HepG2 Assay for human Enhancer Box (E-box) (AID 2282936); conditions: HepG2 E-box cis-reporter transcription, actives raise or lower the signal
Outline: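 Fluorescent reporter fragments separated by capillary electrophoresis gave the signal; mRNA came from HepG2 cells transfected with cis-element reporters and treated 24 h. Curves fitted bidirectionally relative to DMSO controls.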

[2] = ATG_M_61_CIS: Attagene CIS-FACTORIAL HepG2 Assay for M61 Transcription Factor (Internal Marker) (AID 2282937); conditions: HepG2 Attagene CIS-FACTORIAL M61 internal marker reporter; actives raise or lower the signal
Outline: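 HepG2 cells transiently transfected with cis-element-driven multiple reporter transcription units, dosed for 24 h. Reporter mRNA measured by RT-PCR, 6-FAM primer-extension labelling, HpaI digestion and capillary electrophoresis; bidirectional fit versus DMSO baseline.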

[3] = ATG_EGR_CIS: Attagene CIS-FACTORIAL HepG2 Assay for human Early Growth Response 1 (EGR1) (AID 2282938); conditions: HepG2 Attagene CIS-FACTORIAL EGR reporter mRNA; actives raise or lower the signal
Outline: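 HepG2 cells transiently transfected with cis-promoter-driven multiplexed reporter transcription units; reporter mRNA measured 24 h after compound dosing by RT-PCR, 6-FAM primer extension, HpaI digestion and capillary electrophoresis. Bidirectional fit versus DMSO baseline.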

[4] = ATG_Ets_CIS: Attagene CIS-FACTORIAL HepG2 Assay for human Erythroblast Transformation Specific (ETS) (AID 2282941); conditions: HepG2 ETS cis-reporter transcription, actives raise or lower the signal
Outline: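 Endogenous transcription factor activity read as reporter mRNA via RT-PCR and capillary electrophoresis, with gain or loss fitted bidirectionally against DMSO. Human HepG2 liver cells, transiently transfected CIS reporter constructs, 24 h exposure.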

[5] = molecular target: Hepatocyte nuclear factor 3-beta (Homo sapiens) (UniProt Q9Y261); test: ATG_FoxA2_CIS: Attagene CIS-FACTORIAL HepG2 Assay for human Forkhead box A2 (FOXA2) (AID 2282942); conditions: HepG2 cis-reporter transcription factor activity, 24 h; actives raise or lower the signal
Outline: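 HepG2 cells transiently transfected with multiple cis-regulated reporter transcription units, dosed for 24 h. Reporter mRNA measured by RT-PCR, 6-FAM labelling, HpaI digestion and capillary electrophoresis; bidirectional fitting against DMSO baseline.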

[6] = ATG_FoxO_CIS: Attagene CIS-FACTORIAL HepG2 Assay for human Forkhead box O (FoxO) (AID 2282943); conditions: HepG2 Attagene cis-reporter, FoxO element, mRNA; actives raise or lower the signal
Outline: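 Endogenous transcription factor activity read from multiplexed cis-promoter reporter transcripts in transiently transfected HepG2, 24 h after dosing. Reporter RNA measured via RT-PCR plus capillary electrophoresis of FAM-labeled products; gain or loss relative to DMSO.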

[7] = ATG_GATA_CIS: Attagene CIS-FACTORIAL HepG2 Assay for human GATA Binding Protein (AID 2282944); conditions: HepG2 GATA cis-element reporter, Attagene multiplex mRNA; actives raise or lower the signal
Outline: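 Read-out: fluorescent reporter mRNA fragments resolved by capillary electrophoresis after RT-PCR. Human liver HepG2 cells carried transiently transfected cis-regulated reporter constructs; chemicals incubated 24 h; gain or loss of signal fitted relative to DMSO.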

[8] = ATG_GLI_CIS: Attagene CIS-FACTORIAL HepG2 Assay for human Zinc Finger Protein GLI1 (AID 2282945); conditions: HepG2, Attagene cis-factorial reporter mRNA, GLI element; actives raise or lower the signal
Outline: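 Bidirectional curve fits relative to DMSO, using reporter mRNA levels from RT-PCR plus capillary electrophoresis. Cells were HepG2 transiently carrying cis-regulated reporter constructs, harvested 24 h after dosing.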

[9] = ATG_GRE_CIS: Attagene CIS-FACTORIAL HepG2 Assay for human Glucocorticoid Response Elements (GRE) (AID 2282947); conditions: HepG2 GRE cis-reporter, Attagene multiplex mRNA; actives raise or lower the signal
Outline: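 Multiplexed cis-reporter mRNA induction, HepG2, 24 h post-dose. RT-PCR, FAM-labelled, HpaI-digested amplicons by CE. Bidirectional fit vs DMSO.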

[10] = ATG_M_32_CIS: Attagene CIS-FACTORIAL HepG2 Assay for M32 Transcription Factor (Internal Marker) (AID 2282949); conditions: HepG2 Attagene cis-factorial M32 reporter, mRNA; actives raise or lower the signal;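 note: background control marker of the multiplexed CIS panel rather than a real target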
Outline: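 Transient MRTU transfection of HepG2; 24 h compound treatment; TriZol RNA, oligo(dT) RT, reporter PCR, 6-FAM primer extension, HpaI cut, CE. Gain/loss of signal vs DMSO.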

[11] = ATG_M_06_CIS: Attagene CIS-FACTORIAL HepG2 Assay for M06 Transcription Factor (Internal Marker) (AID 2282950); conditions: HepG2 Attagene CIS-FACTORIAL M06 internal marker reporter; actives raise or lower the signal
Outline: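 Terse: HepG2, transient MRTU transfection (FuGene 6), 24 h dosing; total RNA, oligo(dT) RT, PCR, FAM label, HpaI cut, capillary electrophoresis; bidirectional fit vs DMSO baseline; background-control endpoint.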

[12] = molecular target: Hypoxia-inducible factor 1-alpha (Homo sapiens) (UniProt Q16665); test: ATG_HIF1a_CIS: Attagene CIS-FACTORIAL HepG2 Assay for human Hypoxia Inducible Factor 1 (HIF1A) (AID 2282951); conditions: HepG2 Attagene cis-factorial HIF1a reporter transcription; actives raise or lower the signal
Outline: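 HepG2 cells transiently transfected with multiplexed cis-promoter reporter units; reporter mRNA read 24 h after dosing by RT-PCR, 6-FAM primer-extension labelling, HpaI digestion and capillary electrophoresis. Bidirectional fit versus DMSO baseline.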

[13] = molecular target: Hepatocyte nuclear factor 6 (Homo sapiens) (UniProt Q9UBC0); test: ATG_HNF6_CIS: Attagene CIS-FACTORIAL HepG2 Assay for human Hepatocyte Nuclear Factor 6 (HNF6) (AID 2282952); conditions: HepG2 Attagene cis-factorial HNF6 reporter transcription; actives raise or lower the signal
Outline: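 Activity values derive from bidirectional fitting against DMSO of reporter mRNA levels, measured by capillary electrophoresis of labelled RT-PCR products from HepG2 cells exposed 24 h.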

[14] = ATG_MRE_CIS: Attagene CIS-FACTORIAL HepG2 Assay for human Metal Responsive Element (MRE) (AID 2282954); conditions: HepG2 MRE cis-reporter transcription, Attagene multiplex; actives raise or lower the signal
Outline: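 Multiplexed cis-reporter assay in human HepG2 liver cells, 24 h incubation with test chemical. Reporter transcripts measured by RT-PCR and capillary electrophoresis; values from bidirectional curve fitting versus DMSO.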

[15] = ATG_PBREM_CIS: Attagene CIS-FACTORIAL HepG2 Assay for human Phenobarbital-responsive Enhancer Module (PBREM) (AID 2282955); conditions: HepG2 PBREM cis-reporter, Attagene multiplexed transcription; actives raise or lower the signal
Outline: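 HepG2 cells transiently transfected with multiple cis-regulated reporter transcription units; endogenous factor activity at the PBREM element measured as reporter mRNA 24 h after dosing, via RT-PCR and capillary electrophoresis of fluorescent fragments; bidirectional fitting versus DMSO.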

[16] = ATG_M_19_CIS: Attagene CIS-FACTORIAL HepG2 Assay for M19 Transcription Factor (Internal Marker) (AID 2282939); conditions: HepG2 Attagene CIS-FACTORIAL M19 internal marker reporter; actives raise or lower the signal
Outline: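 Readout: fluorescent reporter-transcript fragments by capillary electrophoresis after RT-PCR. Human HepG2 liver cells carried transfected MRTU constructs reporting endogenous transcription-factor activity; exposure 24 h. Gain or loss of signal fitted relative to DMSO.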

[17] = molecular target: Bile acid receptor (Homo sapiens) (UniProt Q96RI1); test: ATG_IR1_CIS: Attagene CIS-FACTORIAL HepG2 Assay for human Nuclear Receptor Subfamily 1 Group H Member 4 (NR1H4), IR1 submotif (AID 2282946); conditions: IR1 reporter transcription, actives raise or lower the signal
Outline: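 HepG2 cells transiently transfected with multiplexed cis-element reporter units read endogenous transcription factor activity. After 24 h compound exposure, reporter mRNA was quantified by RT-PCR, fluorescent labelling, HpaI digestion and capillary electrophoresis; bidirectional fitting versus DMSO baseline.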

[18] = ATG_ISRE_CIS: Attagene CIS-FACTORIAL HepG2 Assay for human Interferon Regulatory Factor 1 (IRF1) binding to an Interferon-Stimulated Response Element (ISRE) (AID 2282948); conditions: HepG2 ISRE cis-reporter (Attagene), mRNA transcription readout; actives raise or lower the signal
Outline: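 Endogenous transcription factor activity read as reporter transcript abundance via RT-PCR and capillary electrophoresis. HepG2 cells transiently transfected, 24 h chemical exposure. Gain or loss fitted against DMSO baseline.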

[19] = molecular target: Heat shock factor protein 1 (Homo sapiens) (UniProt Q00613); test: ATG_HSE_CIS: Attagene CIS-FACTORIAL HepG2 Assay for human Heat Shock Transcription Factor 1 (HSE) (AID 2282953); conditions: HepG2 HSE cis-reporter, Attagene RNA transcription; actives raise or lower the signal
Outline: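 Read-out: fluorescence of reporter-specific RT-PCR fragments separated by capillary electrophoresis. HepG2 carrying transfected cis-element reporter units; 24 h dosing; activity fitted in both directions relative to DMSO baseline.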

Measured: AC50

Heat shock factor protein 1 (Homo sapiens), sequence (Q00613 whole entry, looked up, the tested form may be a part): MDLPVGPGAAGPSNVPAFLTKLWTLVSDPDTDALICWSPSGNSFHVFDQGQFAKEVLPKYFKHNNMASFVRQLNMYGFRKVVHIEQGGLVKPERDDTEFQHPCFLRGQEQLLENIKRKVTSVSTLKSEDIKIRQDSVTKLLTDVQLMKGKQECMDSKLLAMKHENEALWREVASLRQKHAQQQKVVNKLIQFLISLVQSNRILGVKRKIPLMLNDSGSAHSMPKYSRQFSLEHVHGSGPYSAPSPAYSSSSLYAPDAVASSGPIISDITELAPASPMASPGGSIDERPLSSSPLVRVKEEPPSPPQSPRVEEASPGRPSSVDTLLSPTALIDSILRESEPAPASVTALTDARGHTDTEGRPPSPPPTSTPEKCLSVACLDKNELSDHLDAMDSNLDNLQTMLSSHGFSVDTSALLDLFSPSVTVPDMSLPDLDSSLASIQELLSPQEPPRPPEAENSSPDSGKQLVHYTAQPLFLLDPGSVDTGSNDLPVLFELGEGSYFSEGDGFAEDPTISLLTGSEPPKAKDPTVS
Hypoxia-inducible factor 1-alpha (Homo sapiens), sequence (Q16665 whole entry, looked up): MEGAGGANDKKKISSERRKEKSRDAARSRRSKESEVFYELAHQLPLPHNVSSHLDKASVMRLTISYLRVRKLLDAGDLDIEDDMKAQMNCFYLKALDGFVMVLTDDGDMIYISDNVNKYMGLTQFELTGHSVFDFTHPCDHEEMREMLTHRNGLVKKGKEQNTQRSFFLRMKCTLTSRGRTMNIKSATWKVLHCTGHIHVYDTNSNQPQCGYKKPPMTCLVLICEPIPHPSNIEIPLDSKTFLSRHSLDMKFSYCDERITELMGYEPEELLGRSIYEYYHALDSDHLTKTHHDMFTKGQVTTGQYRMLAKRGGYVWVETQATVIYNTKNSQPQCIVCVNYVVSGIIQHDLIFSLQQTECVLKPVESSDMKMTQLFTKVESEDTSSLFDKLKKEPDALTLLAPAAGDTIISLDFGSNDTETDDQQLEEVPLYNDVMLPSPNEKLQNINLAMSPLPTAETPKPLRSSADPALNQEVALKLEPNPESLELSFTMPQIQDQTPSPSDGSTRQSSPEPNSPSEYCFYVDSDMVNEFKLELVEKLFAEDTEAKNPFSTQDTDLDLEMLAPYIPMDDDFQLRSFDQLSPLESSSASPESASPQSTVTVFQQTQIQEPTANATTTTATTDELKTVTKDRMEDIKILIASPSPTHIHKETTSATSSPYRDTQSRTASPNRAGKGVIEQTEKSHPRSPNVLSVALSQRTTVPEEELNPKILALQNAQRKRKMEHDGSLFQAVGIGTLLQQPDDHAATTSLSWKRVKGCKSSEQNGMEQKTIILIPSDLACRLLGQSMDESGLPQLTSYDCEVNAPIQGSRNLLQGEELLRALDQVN
Hepatocyte nuclear factor 6 (Homo sapiens), sequence (Q9UBC0 whole entry, looked up): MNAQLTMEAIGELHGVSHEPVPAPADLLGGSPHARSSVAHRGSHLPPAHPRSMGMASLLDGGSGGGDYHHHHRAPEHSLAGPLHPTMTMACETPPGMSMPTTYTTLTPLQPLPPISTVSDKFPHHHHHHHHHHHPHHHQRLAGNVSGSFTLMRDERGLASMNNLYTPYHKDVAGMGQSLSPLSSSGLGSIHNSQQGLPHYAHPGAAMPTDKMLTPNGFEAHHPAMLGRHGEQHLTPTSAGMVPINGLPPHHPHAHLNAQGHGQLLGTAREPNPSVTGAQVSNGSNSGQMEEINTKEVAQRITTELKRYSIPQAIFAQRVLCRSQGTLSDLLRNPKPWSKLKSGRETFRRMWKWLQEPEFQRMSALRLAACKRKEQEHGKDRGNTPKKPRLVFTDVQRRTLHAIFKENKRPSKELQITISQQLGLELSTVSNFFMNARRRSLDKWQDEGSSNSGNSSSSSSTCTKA
Bile acid receptor (Homo sapiens), sequence (Q96RI1 whole entry, looked up): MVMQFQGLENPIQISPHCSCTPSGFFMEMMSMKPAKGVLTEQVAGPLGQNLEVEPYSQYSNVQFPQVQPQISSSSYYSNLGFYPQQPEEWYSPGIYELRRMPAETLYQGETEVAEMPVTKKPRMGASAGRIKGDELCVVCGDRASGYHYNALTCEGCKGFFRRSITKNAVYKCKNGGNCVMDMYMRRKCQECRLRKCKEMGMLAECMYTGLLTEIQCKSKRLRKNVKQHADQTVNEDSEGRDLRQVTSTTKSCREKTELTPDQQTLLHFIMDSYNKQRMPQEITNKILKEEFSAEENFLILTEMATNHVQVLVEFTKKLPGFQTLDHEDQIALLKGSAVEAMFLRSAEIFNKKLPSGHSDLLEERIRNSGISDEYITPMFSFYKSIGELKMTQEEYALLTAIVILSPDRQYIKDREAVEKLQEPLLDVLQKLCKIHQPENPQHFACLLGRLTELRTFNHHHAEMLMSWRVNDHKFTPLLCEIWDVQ
Hepatocyte nuclear factor 3-beta (Homo sapiens), sequence (Q9Y261 whole entry, looked up): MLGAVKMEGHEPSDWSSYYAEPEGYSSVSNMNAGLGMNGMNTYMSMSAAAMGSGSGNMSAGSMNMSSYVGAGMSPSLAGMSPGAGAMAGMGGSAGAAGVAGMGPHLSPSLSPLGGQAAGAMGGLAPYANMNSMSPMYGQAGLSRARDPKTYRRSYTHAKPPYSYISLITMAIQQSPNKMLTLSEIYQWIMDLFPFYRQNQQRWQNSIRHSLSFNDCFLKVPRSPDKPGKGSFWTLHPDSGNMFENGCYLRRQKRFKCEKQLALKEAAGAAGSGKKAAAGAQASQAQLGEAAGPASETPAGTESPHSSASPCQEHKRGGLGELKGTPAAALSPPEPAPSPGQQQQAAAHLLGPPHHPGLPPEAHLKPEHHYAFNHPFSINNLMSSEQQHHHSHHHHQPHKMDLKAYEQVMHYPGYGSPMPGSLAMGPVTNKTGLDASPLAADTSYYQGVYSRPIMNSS

CC(=O)NCCO
not listed: [16] | [17] | [18] | [19]
inactive: all other assays above

CC(C)C[C@H](NC(=O)OCC1c2ccccc2-c2ccccc21)C(=O)O
not listed: [4] | [6]
inactive: all other assays above

CCCCCCCCCCCCCC(=O)OCC(O)CO (configuration not stated)
not listed: [4] | [5]
inactive: all other assays above

COc1cc(CCC(C)=O)ccc1O
not listed: [16] | [19]
inactive: all other assays above

N[C@@H](Cc1cc(I)c(Oc2cc(I)c(O)c(I)c2)c(I)c1)C(=O)O
active: [14] 27.8 µM | [15] 11.2 µM
not listed: [12] | [16] | [17]
inactive: all other assays above
